Results from publication PMC7826789 (International Journal of Molecular Sciences, 2021).

Each molecule was assayed on ULK1. Details: Compound Concentration (nM):1000.
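Further: KINOMEscan scanMAX binding as percent activity remaining versus control; lower means stronger binding.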

Row | Compound | Percent Control [%]
1 | COc1cc(N2CCN(C(C)C)CC2)ccc1Nc1nc(Nc2ccc(F)cc2C(=O)NC[C@@H](O)CO)c2cc[nH]c2n1 [GSK1392956A] | 65
2 | Nc1ncnc2occ(-c3ccc(NC(=O)Nc4cc(C(F)(F)F)ccc4F)cc3)c12 [GW770249X] | 100
3 | NS(=O)(=O)c1ccc(N/N=C2\C(=O)Nc3ccc(C(=O)NCc4ccncc4)cc32)cc1 [GW300657X] | 15
4 | COc1cccc(-c2c[nH]c3c(N/N=C/c4ccncc4)ncnc23)c1 [GW814408X] | 100
5 | COc1ccc2c(-c3ccnc(Nc4cccc(OC(F)(F)F)c4)n3)cnn2n1 [GW810372X] | 100
6 | CCS(=O)(=O)c1ccc(OC)c(Nc2ncc(-c3cccc(OC)c3)o2)c1 [GW580509X] | 87
7 | Cl.O=C(Nc1ccc(Oc2ccc3[nH]c(NC(=O)c4ccco4)nc3c2)cc1)Nc1cc(C(F)(F)F)ccc1F [GW683134A] | 100
8 | CCn1c(-c2nonc2N)nc2c(C#CC(C)(C)O)nc(OCCNC)cc21.Cl [GSK949675] | 88
9 | COc1cccc(-n2ncc3c(N/N=C/c4ccncc4)ncnc32)c1 [GW784752X] | 67
10 | COc1ccccc1-c1cc(/C=C2\C(=O)Nc3ncc(Br)cc32)cc(Br)c1O [GW442130X] | 85
11 | Cl.O=C(O[C@H]1CN[C@H](C#Cc2cc3ncnc(Nc4ccc5c(cnn5Cc5ccccc5)c4)c3s2)C1)N1CCOCC1 [GSK200398A] | 62
12 | COc1cc2ncn(-c3cc(O[C@H](C)c4ccccc4Cl)c(C(N)=O)s3)c2cc1OC [GSK237701A] | 92
13 | Cl.O=C(Nc1ccc(Oc2ccc3[nH]c(NC(=O)c4ccccc4)nc3c2)cc1)Nc1cc(C(F)(F)F)ccc1F [GW709042A] | 100
14 | NS(=O)(=O)c1ccc(N/N=C2\C(=O)Nc3ccc(C(=O)NCCc4c[nH]cn4)cc32)cc1 [GW300660X] | 38
15 | CN1CCN(C(=O)c2ccc(NC(=O)Nc3ccc(N(C)c4ccnc(Nc5ccc(CS(C)(=O)=O)cc5)n4)cc3)cc2)CC1.Cl [GW830263A] | 79
16 | CN(C)CCNC(=O)Nc1ccc(N(C)c2ccnc(Nc3ccc(CS(C)(=O)=O)cc3)n2)cc1.Cl [GW830900A] | 94
17 | COc1cc(C)c(N(C)C(=O)CN(C)C)cc1Nc1nc(Nc2cccc(F)c2C(N)=O)c2cc[nH]c2n1 [GSK2219385] | 72
18 | CCS(=O)(=O)c1ccc(OC)c(Nc2ncc(-c3cccc(F)c3)o2)c1 [GW621970X] | 88
19 | Cc1cc(O)cc(C)c1/C=C/c1cncc(C(N)=O)c1 [GW435821X] | 100

Row | Compound | Percent Control [%]
20 | COc1ccc(COc2ccc(Cc3cnc(N)nc3N)cc2OC)cc1 [GW632580X] | 90
21 | COc1cc(/C=N/Nc2ncnc3[nH]ncc23)ccc1O [GW578748X] | 48
22 | NS(=O)(=O)c1ccc(N/N=C2\C(=O)Nc3ccc(Cl)cc32)cc1 [GW280670X] | 100
23 | COc1cc(C=NNc2ncnc3c2cnn3-c2ccccc2)ccc1O [GW513184X] | 100
24 | CC(C)COC(=O)c1ccc2c(c1)/C(=C/Nc1ccc(S(N)(=O)=O)cc1)C(=O)N2 [GW416981X] | 0.1
25 | C[C@@H](Oc1cc(-n2cnc3ccc(OC4CCN(C)CC4)cc32)sc1C(N)=O)c1ccccc1Cl [GSK579289A] | 71
26 | COC(=O)Nc1nc2ccc(Oc3ccc(NC(=O)Nc4cc(C(F)(F)F)ccc4F)cc3)cc2s1.Cl [GW693917A] | 62
27 | Cl.O=S1CCN(Cc2ccc(-c3ccc4ncnc(Nc5ccc(OCc6ccccc6)c(F)c5)c4c3)o2)CC1 [GW576924A] | 90
28 | CC1=C(C(=O)Nc2ccc3[nH]ncc3c2)C(c2ccc(Cl)c(Cl)c2)CC(=O)N1 (centres unmarked) [GSK299115A] | 81
29 | O=C(Nc1n[nH]c2nc(-c3ccc(O)cc3)c(Br)cc12)C1CC1 [SB-725317] | 100
30 | COc1ccc2cc(-c3c(-c4ccncc4)nc(-c4ccc(S(C)(=O)=O)cc4C)n3C)ccc2c1 [SB-633825] | 72
31 | COc1cc2ncnc(Nc3ccc4c(cnn4Cc4ccccc4)c3)c2cc1OC.Cl [GW282449A] | 74
32 | Cl.c1ccc(Cc2nc3ccc(Nc4ncnc5ccccc45)cc3[nH]2)cc1 [GR269666A] | 67
33 | NS(=O)(=O)c1ccc(N/N=C2\C(=O)Nc3ccc(-c4cnco4)cc32)cc1 [GW276655] | 84
34 | COc1ccc2[nH]c3c4[nH]c5ccc(OC)cc5c4c4c(c3c2c1)C(=O)NC4=O [GW296115X] | 100
35 | CCc1ccc(Oc2nccc(-c3c(-c4ccc(F)cc4)ncn3C3CCNCC3)n2)cc1 [SB-242719] | 92
36 | CC1=C(C(=O)Nc2ccc3[nH]ncc3c2)C(c2ccc3ccccc3c2)CC(=O)N1 (centres unmarked) [GSK270822A] | 82
37 | NS(=O)(=O)c1ccc(Nc2ncc(-c3ccccc3)o2)cc1 [GW572399X] | 100
38 | C/C(Nc1ccc(S(N)(=O)=O)cc1)=C1/C(=O)Nc2ccccc21 [GW335962X] | 62
